Common to all, as to assay type: functional
Assay [1] has as its target Solute carrier family 2, facilitated glucose transporter member 1 (Homo sapiens) (UniProt P11166). As to the kind of experiment: ST_JUDE_LEISH: Cytotoxicity at 2uM final concentration against transgenic Leishmania Mexicana promastigotes LmGLUT1 that are glucose transport deficient and complemented with the human glucose transporter GLUT1. Activity is measured by DNA content using SYBR green in vitro.

The target in assay [2] is Hexose transporter 1 (Plasmodium falciparum) (UniProt O97467). Description: ST_JUDE_LEISH: Cytotoxicity at 2uM final concentration against transgenic Leishmania Mexicana promastigotes LmPfHT that are glucose transport deficient and complemented with the Plasmodium falciparum hexose transporter. Activity is measured by DNA content using SYBR green in vitro.
For assay [3], the target named is Glucose transporter (Leishmania mexicana) (UniProt O61059). As to the kind of experiment: ST_JUDE_LEISH: Cytotoxicity at 2uM final concentration against transgenic Leishmania Mexicana promastigotes LmGT2 that are glucose transport deficient and complemented with the L. Mexicana glucose transporter 2. Activity is measured by DNA content using SYBR green in vitro.

Sequence of Solute carrier family 2, facilitated glucose transporter member 1 (Homo sapiens) (P11166 whole entry): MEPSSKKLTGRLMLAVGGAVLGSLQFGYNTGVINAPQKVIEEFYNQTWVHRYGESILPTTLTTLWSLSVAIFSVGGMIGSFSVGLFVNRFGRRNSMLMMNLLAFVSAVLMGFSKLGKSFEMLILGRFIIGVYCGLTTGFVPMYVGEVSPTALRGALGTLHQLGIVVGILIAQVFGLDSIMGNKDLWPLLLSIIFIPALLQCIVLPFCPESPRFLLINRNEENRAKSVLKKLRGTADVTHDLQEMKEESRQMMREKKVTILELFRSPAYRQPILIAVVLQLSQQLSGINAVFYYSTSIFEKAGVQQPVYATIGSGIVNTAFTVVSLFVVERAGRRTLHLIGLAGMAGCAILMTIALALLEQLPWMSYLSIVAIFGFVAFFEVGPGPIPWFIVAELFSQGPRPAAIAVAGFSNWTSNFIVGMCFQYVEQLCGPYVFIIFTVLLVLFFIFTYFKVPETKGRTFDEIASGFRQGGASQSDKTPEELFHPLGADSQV

On to `COc1cc(C(=O)Nc2cccc(-c3nc4ccccc4[nH]3)c2)ccc1OC(C)=O`, for which the inhibition was -0.73% in assay [1], 2.19% in assay [2] and 0.31% in assay [3].

Regarding `CN1CCC(C(=O)Nc2cccc(-c3ccc(-c4nc5cc(C(F)(F)F)ccc5[nH]4)s3)c2)CC1`, the inhibition was determined as 9.29% in assay [1], 10% in assay [2] and 6.1% in assay [3].

With `O=C(Nc1cccc(CN2CCCN(Cc3ccc(F)cc3)CC2)c1)c1ccc(Cl)c(Cl)c1`, the values for the inhibition in assay [1], in assay [2] and in assay [3] were 4.82%, 4.15% and 0.56%, respectively.

As for `c1ccc2c(Nc3ccc(Cc4ccc(Nc5c6ccccc6nc6ccccc56)cc4)cc3)c3ccccc3nc2c1`, the inhibition in assay [1] was found to be 6.04%; in assay [2] it was 6.65%; in assay [3] it was 2.95%.

For the compound `Cc1noc(NC(=O)c2sc3ccccc3c2O)c1C`, the inhibition in assay [1] was 1.04%; in assay [2], 0.61%; in assay [3] it was -0.8%.

For `CCc1ccc(NC(=O)c2cccc(CN3CCCN(Cc4cccc(O)c4)CC3)c2)cc1`, the inhibition in assay [1] was found to be 3.9%; in assay [2], 3.08%; in assay [3], 2.2%.

As to `COc1ccc2nccc([C@@H](O)CN3CCC(NCc4cc5ccccc5[nH]4)CC3)c2c1`, the results for the inhibition in assay [1], in assay [2] and in assay [3] were 17%, 23.5% and 4.85%, respectively.

Regarding `O=C(N[C@@H](Cc1ccccc1)CN1CCC(Oc2ccc(F)cc2)CC1)c1ccc(OCCCN2CCCCC2)cc1`, the inhibition is 30.5% in assay [1], 10.5% in assay [2] and 13.4% in assay [3].

For `O=C(NCCN1CCCCC1)c1ccc(CNC(=O)c2ccc(O)c(-c3ccc(Cl)c(Cl)c3)c2)cc1`, the inhibition is 0.15% in assay [1], 0.04% in assay [2] and -0.59% in assay [3].

With `O=C(/C=C/c1ccc(Cl)c(Cl)c1)NCCCCCCN1CCCN(C(=O)Nc2cc(Cl)cc(Cl)c2)CC1`, the figures for the inhibition in assay [1], in assay [2] and in assay [3] were 0.67%, 0.41% and -2.48%, respectively.

Turning to `CS(=O)(=O)Cc1cccc(Nc2ncc(Cl)c(Nc3cccnc3C(N)=O)n2)c1`, the inhibition in assay [1] is 11.5%; in assay [2], 12.6%; in assay [3], 15.6%.

Consider `O=C(Nc1ccccc1C(F)(F)F)Nc1nn(Cc2c(F)cccc2Cl)cc1Br`, for which the figures for the inhibition in assay [1], in assay [2] and in assay [3] were 5.53%, 4.7% and 3.18%, respectively.

For `COc1cccc(CC(=O)N2CCC(n3c(C)nc4ccc(C)cc43)CC2)c1`, the inhibition was 1.58% in assay [1], 1.46% in assay [2] and 1.1% in assay [3].

For `Cc1cccc(Nc2c(-c3cc(Br)ccc3O)nc3ncccn23)c1`, the inhibition in assay [1] is 0.12%; in assay [2], -0.3%; in assay [3] it was -1.33%.

With `O=C(NC1CCC(N2CCN(c3cccc4[nH]ccc34)CC2)CC1)c1cc2cccnc2[nH]1` (stereo not drawn), the inhibition is 12% in assay [1], 13.2% in assay [2] and 7.93% in assay [3].

As for `COc1cc(OC)cc(-c2nn(-c3ccc([N+](=O)[O-])cc3C#N)c(=S)n2Cc2ccco2)c1`, the inhibition in assay [1] is 0.03%; in assay [2], -1.55%; in assay [3], 4.15%.

In the case of `CCN1CCc2nc3ccccc3c(C(=O)Nc3ccc(C#N)cc3)c2C1`, the inhibition is -0.12% in assay [1], 3.74% in assay [2] and -1.04% in assay [3].

For `CC(=O)c1cccc2[nH]c(C(=O)NC3CCC(CCN4CCc5ccc(C#N)cc5C4)CC3)cc12` (stereo not drawn), the inhibition was 4.5% in assay [1], 4.09% in assay [2] and 2.51% in assay [3].

On to `COc1ccc2nccc([C@@H](O)CN3CCC(NCc4ccc5c(c4)oc(=S)n5C)CC3)c2c1`, for which the figures for the inhibition in assay [1], in assay [2] and in assay [3] were 2.25%, 5.5% and 1.46%, respectively.

For the compound `Cc1ccc(C)c(-n2c(SCC(=O)Nc3ccc(C(N)=O)cc3)nnc2-c2cccc(Cl)c2)c1`, the inhibition is 11.3% in assay [1], 11.6% in assay [2] and 10.4% in assay [3].

As to `O=C(Nc1ccc(OC2CCN(Cc3ccccc3)C2)c(Cl)c1)c1ccc(F)cc1` (stereo not drawn), the inhibition in assay [1] was -5.06%; in assay [2], 1.99%; in assay [3], 4.21%.

As to `COc1ccc(Nc2nccc(N3CCC(NC(=O)Nc4cccc(C(C)=O)c4)C3)n2)cc1` (stereo not drawn), the inhibition in assay [1] was -3.73%; in assay [2], 0.98%; in assay [3], 3.49%.

Consider `COc1cc(C2C(Oc3ccccc3)C(=O)N2Cc2ccc(F)cc2)cc(OC)c1OC` (stereo not drawn), for which the inhibition was determined as 3.73% in assay [1], 3.29% in assay [2] and 2.56% in assay [3].

As to `CCCCCCN1CCCN(Cc2ccc(C(=O)Nc3ccc(F)c(F)c3)cc2)CC1`, the values for the inhibition in assay [1], in assay [2] and in assay [3] were 17.1%, 18.5% and 12.9%, respectively.

For the compound `Cc1nc(N)nc(N)c1-c1ccc(Br)c([N+](=O)[O-])c1`, the inhibition worked out at 1.12% in assay [1], 2.99% in assay [2] and 2.4% in assay [3].

In the case of `Cc1cc(OCCCN2CCCCC2)ccc1NC(=O)COc1ccc(Cl)cc1C(=O)c1cc(Cl)cc(C#N)c1`, the inhibition was found to be 60.8% in assay [1], 19.1% in assay [2] and 5.79% in assay [3].

As to `CNCCNCc1cccc(-c2cccc(-c3nc4cccc(C)c4[nH]3)c2)c1`, the inhibition in assay [1] came out at 0.8%; in assay [2], 2.47%; in assay [3], 0.35%.

Turning to `COc1ccc(NC(=O)[C@H](Cc2ccccc2)Nc2cc(C)nc(NCCc3cccnc3)n2)cc1`, the inhibition in assay [1] is -0.56%; in assay [2], 1.12%; in assay [3], 1.34%.

Turning to `COc1ccc2ncc(Cl)c(NCC3(O)CCC(NCc4ccc5c(n4)NC(=O)CS5)CC3)c2n1` (stereo not drawn), the figures for the inhibition in assay [1], in assay [2] and in assay [3] were 4.63%, 3.3% and 1.82%, respectively.

As for `COc1ccccc1C(=O)Nc1ccc(Nc2nc(C)cc(N(C)C)n2)cc1`, the inhibition in assay [1] was found to be 7.13%; in assay [2], 18.3%; in assay [3], 5.83%.

On to `CCNc1cc(C)nc(Nc2ccc(NC(=O)c3ccco3)cc2)n1`, for which the inhibition in assay [1] was 4.54%; in assay [2], 3.53%; in assay [3], -0.01%.

Regarding `CC(C)CNCc1cccc(-c2ccccc2CN(C(=O)NCCc2ccccc2)C2CCN(Cc3ccccc3)CC2)c1`, the inhibition was found to be 13.1% in assay [1], 11.4% in assay [2] and 8.25% in assay [3].

Turning to `Cc1ccc(Cn2c(N3CCC(C(=O)NCc4ccccn4)CC3)nc3ccccc32)cc1`, the inhibition in assay [1] stood at 4.09%; in assay [2], 4.68%; in assay [3], 7.97%.

Turning to `COc1cccc(NC(=O)c2cc([N+](=O)[O-])ccc2NC(=O)CN2CCc3ccccc3C2)c1`, the inhibition in assay [1] came out at 4.59%; in assay [2], 0.9%; in assay [3] it was 4.74%.

Turning to `CCCN(C(=O)c1ccccc1C)c1nnc(-c2ccccc2C)s1`, the inhibition was -1.25% in assay [1], 0.17% in assay [2] and -3.1% in assay [3].

Take `COc1ccc2c(=NN=Cc3cccc(C)n3)cc(-c3ccccc3)[nH]c2c1`: the inhibition in assay [1] was 4.3%; in assay [2], 2.19%; in assay [3], 4.08%.

What is called inhibition is the relative decrease from the control value, in per cent.

Values taken from ChEMBL document CHEMBL3433997, “St. Jude Leishmania screening dataset” (2016).
